PubChem BioAssay AID720514 (Broad Institute, 2013)
Out of some 2,100 compounds screened, about 300 (14%) were called active. Another 2% or so got no clear call; they are omitted.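 Rule for the calls: active = every replicate test run called active, with the signal falling and half-maximal concentration within twice the top valid dose; inconclusive = the replicate test runs disagree in their calls; inactive = every test run inactive, including effects in the opposite direction.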 These entries were drawn from the full list. Entries with a potency or affinity are not part of this list.

Test: inhibitors of PGC1a acetylation in cells, dose response, cell-based, cherry-picked samples (AID 720514)
Details: U2OS PGC1a acetylation, AlphaLISA, overnight; series mostly up to 19.5 µM
With Cc1cc(C)cc(N(CC(=O)NC2CC3CCC2C3)S(C)(=O)=O)c1 (centres undefined) the outcome was “inactive”. In the case of O=C(CN1CCC(N2CCCCC2)CC1)N1CCCc2ccccc21, the outcome is reported as “inactive”. In the case of CCCc1cc2c(cc1N(C)S(=O)(=O)c1ccccc1)OCO2, the outcome is reported as “inactive”. In the case of Cc1ccc(NC(=O)CN2CCC(NC(=O)Cc3ccccc3)CC2)c(C)c1, the outcome is reported as “inactive”. With O=C(Nc1ccccc1-c1ccccc1)NC1CC2CCCC(C1)N2Cc1ccc(F)cc1 (centres undefined) the outcome was “inactive”. In the case of Cc1nn2c(NCCCN3CCOCC3)c3c(nc2c1-c1ccccc1)CCC3, the outcome is reported as “inactive”. For O=C(Cn1nc(C(=O)O)c2ccccc2c1=O)Nc1cccc(Br)c1, the outcome was “inactive”. For COC(=O)c1cc2ccsc2n1CC(=O)Nc1cc(Cl)ccc1OC, the outcome was “inactive”. With Cc1ccc(/C(N)=N/OC(=O)c2ccco2)cc1 the outcome was “inactive”. For CCCCN(CCCC)S(=O)(=O)c1ccc2oc(C(=O)N3CCOCC3)c(C)c2c1, the outcome was “inactive”. With COC(=O)[C@@]1(C)[C@H]2C(=O)N(Cc3ccccc3)C(=O)[C@H]2[C@H]2CN=C(SCC3CC3)N21 the outcome was “inactive”. For COc1ccc(-n2c(=O)c3c4c(sc3n3c(=S)[nH]nc23)CCC4)cc1, the outcome was “inactive”. In the case of CCOc1ccc(NC(=O)CN2CCC(n3cnc4cc(F)ccc43)CC2)cc1, the outcome is reported as “inactive”. With CO[C@@H](C(=O)N(C)C[C@H]1OCc2ccccc2-c2c(n(C)c3ccccc23)C(=O)N([C@H](C)CO)C[C@H]1C)c1ccccc1 the outcome was “inactive”. In the case of Cc1ccc(Cl)cc1NC(=O)Cn1nc(-c2cccs2)ccc1=O, the outcome is reported as “inactive”. With Cc1ccccc1NC(=O)c1nc(S(C)(=O)=O)ncc1Cl the outcome was “inactive”. For C[C@@H]1CN([C@H](C)CO)C(=O)c2c(c3ccccc3n2C)-c2ccccc2CO[C@@H]1CN(C)C(=O)Nc1ccc2c(c1)OCO2, the outcome was “inactive”. For CC(Oc1ccc(Cl)cc1Cl)c1nc(-c2ccc(NC(=O)c3cccnc3)cc2)no1 (centres undefined), the outcome was “inactive”. With Cc1ccc(-c2nn(C)c(=O)c3ccccc23)cc1S(=O)(=O)NCCN(C)C the outcome was “inactive”. In the case of O=C(C[C@H]1CC[C@H](NC(=O)NC2CCCCC2)[C@H](CO)O1)NCc1ccc(Cl)cc1, the outcome is reported as “inactive”. For CCCCSc1ccc(NC(=O)c2cccnc2)cc1, the outcome was “inactive”. For CCn1c(SCC(N)=O)nnc1C(C)C, the outcome was “inactive”. For O=C1NC(=Nc2ccccc2Cl)S/C1=C\c1cccc([N+](=O)[O-])c1O, the outcome was “inactive”. In the case of CC1(Cc2ccc(Cl)s2)C(=O)Nc2c(Cl)ccc(Cl)c21 (centres undefined), the outcome is reported as “inactive”. For O=C(NCc1ccccc1)N1CCC(n2cnc3cc(F)ccc32)CC1, the outcome was “inactive”. For COc1ccc(C(=O)NN(C)c2nc(-c3ccccc3)cc(C)c2S(C)(=O)=O)cc1, the outcome was “inactive”. With O=C(NCc1ccccc1)c1ccc(NC(=O)C2CC2)cc1 the outcome was “inactive”. In the case of CSc1nn(-c2ccc(C(=O)OC(C(=O)NC(N)=O)C(C)C)cc2)c(=S)s1 (centres undefined), the outcome is reported as “inactive”. For CC(=O)Nc1ccc(NC(=O)CN(c2cc(Cl)ccc2Cl)S(C)(=O)=O)cc1, the outcome was “inactive”. For Cc1nc(N2CCN(S(=O)(=O)c3ccc(F)cc3)CC2)c2c(-c3cccs3)csc2n1, the outcome was “inactive”. With Cc1ccc(S(=O)(=O)NC(CC(C)C)C(=O)N2CCCCCCC2)cc1 (centres undefined) the outcome was “inactive”. For O=[N+]([O-])c1ccc(S(=O)(=O)c2cccc(C(F)(F)F)c2)nc1, the outcome was “inactive”. For Nc1ccccc1Oc1ncc(C(F)(F)F)cc1Cl, the outcome was “inactive”. For CCOC(=O)c1sc2nc(C)nc(NCc3ccccc3OC)c2c1C, the outcome was “inactive”. With CCO[C@H]1OC(C(=O)Nc2ccccc2)=C[C@@H](c2csc3ccccc23)[C@@H]1CCCO the outcome was “inactive”. For O=C(NCCCN1CCOCC1)c1ccccc1N1C(=O)[C@@H]2Cc3c([nH]c4ccccc34)C(c3ccccc3)N2C1=O (some centres undefined), the outcome was “inactive”. For O=C(Cc1ccccn1)NCC[C@@H]1CC[C@H](NC(=O)Nc2ccc(C(F)(F)F)cc2)[C@@H](CO)O1, the outcome was “inactive”. For O=C(Cc1ccccn1)NCC[C@@H]1CC[C@@H](NC(=O)Nc2ccc(C(F)(F)F)cc2)[C@@H](CO)O1, the outcome was “inactive”. For Cc1cccc2sc(N3CCN(C(=O)c4cccs4)CC3)nc12, the outcome was “inactive”.
